# Test results from ChEMBL document CHEMBL4513216, “Probing the Open Global Health Chemical Diversity Library for Multistage-Active Starting Points for Next-Generation Antimalarials” (ACS Infect Dis, 2020).
# About 8,600 (12%) of roughly 69,000 compounds showed an effect of 50% or more. Many of the other results were omitted from the sample, so strong results are more common in it than they were.
# Tested on: Plasmodium berghei
# Assay: Screen against P. berghei liver stage (PbLuc), transformed with Luciferase, at 10uM
# Type: functional, HepG2
# Conditions: tested at 10 uM
row,SMILES,INHIBITION [%]
1,O=C(c1ccsc1)N1CCN(CC(O)c2cccc(F)c2)CC1 (centres undefined),40.6
2,Cc1cccc(CN(Cn2nc(C)c3c(C)onc3c2=O)C2CC2)c1,-18.9
3,CCc1ccc(C(=O)N2CCCN(Cc3csc(CC)n3)CC2)o1,-7.25
4,CCN1CCN(c2ccc(CNC(=O)c3sccc3C)cn2)CC1,-23.8
5,Cn1nccc1CN1CCOC(c2ccc(-c3cncnc3)cn2)C1 (centres undefined),23.8
6,CN(C)CCNc1ncccc1CNC(=O)Nc1cc(F)cc(F)c1,55.6
7,O=C(CCc1ccsc1)Nc1ccnn1C1CCS(=O)(=O)C1 (centres undefined),54.3
8,CC(=O)N1CCCN(C(=O)NCCOc2ccc3c(c2)OCO3)CC1,-31.8
9,COC(=O)c1cc(CN2CCN(c3nc(C)cnc3C)CC2)ccc1O,51.2
10,Cc1ccsc1C(=O)N1C[C@@H]2CN(Cc3ccoc3)CCO[C@@H]2C1,2.27
11,Cc1cc(C)n(CCC(=O)N2CCCC(c3cc(C(N)=O)[nH]n3)C2)n1 (centres undefined),16.8
12,COCC1CN(c2ccc(C)nn2)Cc2cnn(C)c21 (centres undefined),20.6
13,c1cnc2c(C3CCN(Cc4ccsc4)CC3)n[nH]c2n1,64.8
14,Cc1nnc2ccc(OCCNS(=O)(=O)c3cccs3)nn12,3.13
15,COc1ccc(C[C@H]2CN(Cc3ccoc3)CC[C@@H]2OC)cc1,58.3
16,CC(C)N(Cc1ccccc1)Cc1csc(-c2ncccn2)n1,-50.2
17,CNC(=O)c1n[nH]c2c1C(c1cccc3c1OC(C)(C)C3)CC(=O)N2 (centres undefined),50.1
18,Cc1cc(Oc2ccccc2)nc(C2CCN(CCO)CC2)n1,24.15
19,Cc1cc(C)n(CC2CN(c3cnc4ccccc4n3)CCO2)n1 (centres undefined),29.7
20,O=C(c1cc(Br)ccc1-n1cnnn1)N1CCCC1,28.6
21,CN1CCCN(C(=O)NCc2cccnc2-n2cccn2)CC1,52.3
22,CC(C(=O)NCC(F)(F)F)N1CCC(N2CCN(C)C2=O)CC1 (centres undefined),35.9
23,CN(C)S(=O)(=O)c1ccc(CSCC(=O)NC(C)(C)C)o1,17.9
24,c1ccc(Cc2noc(-c3ccc(NCC4CCCOC4)nc3)n2)cc1 (centres undefined),18.8
25,Cc1cccc(C(C(=O)NCc2nc(-c3cccnc3)no2)N(C)C)c1 (centres undefined),15.3
26,Cc1ccc(-c2nc(CCNC(=O)NC3CCC(O)CC3)co2)cc1 (centres undefined),68.8

row,SMILES,INHIBITION [%]
1,CCOc1ccccc1CCC(=O)Nc1c(C)nn(C)c1C,22.6
2,CCOCC(=O)N1CCC2(CC1)COCCN2CCOC,12.1
3,CO[C@@H]1CC[C@@H](NS(=O)(=O)c2cn(C)nc2C)[C@H]1O,33.8
4,O=C(C1CCOCC1)N1CCOCC(Cc2ncccn2)C1 (centres undefined),19.3
5,CCN(CC)CC1CN(Cc2nccs2)Cc2nccn2C1 (centres undefined),-42.8
6,O=C(O)c1cc(S(=O)(=O)Nc2cnn(C3CCOCC3)c2)ccc1F,29.3
7,CS(=O)(=O)N1CCC(c2nc3ccc(-c4cccc(F)c4)cn3n2)CC1,58.3
8,CN(Cc1cnn(C)c1)CC(O)c1ccc2c(c1)OCCCO2 (centres undefined),18.8
9,CCNC(=O)[C@@H]1C[C@H](NC(=O)Cc2ccsc2)CN1Cc1ccc(C)o1,24.6
10,Cc1c(NC(=O)NCCO)cccc1OC1CCCC1,-2.27
11,c1ccc(Cn2cccn2)c(CNCC2CNc3ccnn3C2)c1 (centres undefined),45.8
12,Cc1ccc(-c2noc(CN3CCn4c(nnc4C4CC4)C3)n2)cc1,-32.345
13,CC1=CCN(S(=O)(=O)c2cccc(C(=O)N3CCOCC3)c2)CC1,37.1
14,Cc1cc(C)n(-c2ccc(C(=O)NCC(CO)Cc3ccco3)cc2)n1 (centres undefined),32.1
15,Cn1cc(CN2CCCC23CCN(C(=O)c2ccccn2)CC3)cn1,-17.1
16,CCc1cn[nH]c1C1CCN(c2cc(C)c3cc(OC)ccc3n2)CC1,26.6
17,C=Cn1ncc(CN2C[C@@H]3C[C@@H](O)CN3C[C@@H]2Cc2ccccc2)c1C,42.6
18,O=S(=O)(c1ccc(F)cc1)N1CCCC1c1cc[nH]n1 (centres undefined),33.7
19,Cc1ccc(C(=O)N2CCCC3(CCCC(=O)N3C)C2)cc1F (centres undefined),15.7
20,COCCn1ccnc1CN1CCc2[nH]cnc2C1c1cnn(C)c1C (centres undefined),32.2
21,CCc1noc(CN2CCN(C(=O)N(CC)CC)CC2)n1,-7.31
22,O=C(Nc1cccnc1N1CCSCC1)c1ccc2c(c1)CCC2,38.6
23,CCN1CC(C(=O)NCCc2csc(-c3ccncc3)n2)CC1=O (centres undefined),-2.92
24,O=C(CC1CCN(c2cccnn2)CC1)NC1CCOCC1,3.48
25,O=C(NCc1ccccc1)[C@H]1C[C@H]2CN(S(=O)(=O)C3CC3)C[C@@H]1O2,31.8
26,Cc1nc(C)n(CCC(=O)N2CCc3ncc(Cl)cc3C2)n1,24.4

row,SMILES,INHIBITION [%]
1,COc1ccccc1-n1nc(C(C)C)nc1Cc1nnc(N)s1,17.6
2,Cc1nc(C)n(CC2CCCN2CC(=O)Nc2cccnc2)n1 (centres undefined),-6.39
3,COc1nn(C)cc1C(=O)N1CCC(c2nnc(-c3ccsc3)o2)CC1,43.3
4,CCSCCC(=O)Nc1ncn(Cc2cccnc2)n1,-11.1
5,Cc1cccc(CN2CCCC2(C(N)=O)c2cnccn2)n1 (centres undefined),42.4
6,COc1ccc(C(C(=O)O)N2CCC(Cn3cccn3)CC2)c(OC)n1 (centres undefined),-40
7,COCCOc1cccc(CNCC2CN(C)CCO2)c1 (centres undefined),7.12
8,Cc1nn(C)c(N(C)C)c1CNCCCN(C(C)C)S(C)(=O)=O,6.15
9,CN(CC(=O)N(CCC#N)c1ccccc1)C1CCc2ccccc21 (centres undefined),28.9
10,CN1CCN(Cc2cccnc2)C(=O)C12CCN(Cc1ccco1)CC2,32.1
11,Cn1ccnc1COc1ccc(CN2CCC(C(N)=O)CC2)cc1,-14.7
12,COc1ccc(-c2nccn2C[C@@H]2CCCN3CCCC[C@H]23)cc1,65.3
13,Cc1cc(NC(=O)NCC(O)c2ccc(F)c(F)c2)n(C)n1 (centres undefined),21.8
14,Cc1nc(N2CCCC2)nc2c1CN(C(=O)N1CCOCC1)CC2,34.9
15,Cc1nn(C)c(C)c1C1CCCN1C(=O)c1ccc2c(c1)OCCO2 (centres undefined),-45.9
16,CCn1ccc(CN(C)C(=O)CSc2nnc(N)s2)n1,22.6
17,Cc1ccc(N2CC[C@H]3O[C@H](C(=O)N4CCCCO4)CC[C@H]32)nn1,46.4
18,Cc1ccoc1C(=O)N1CCOCC2(CCN(c3ncccn3)C2)C1 (centres undefined),-19.9
19,Cc1nn(C)c(C)c1-c1cnc(CC2CCNC2)cn1 (centres undefined),-22.3
20,COCCNC(=O)Nc1ccc(-n2cncn2)c(F)c1,58.2
21,CC(C)COc1cncc(NC(CO)c2ccco2)n1 (centres undefined),45.6
22,Cc1n[nH]cc1CNC(=O)Nc1cccc(OCC(F)(F)F)c1,60.3
23,Cc1cnn(C2CN(Cc3ccc4c(c3)OCCO4)C2)c1,57.5
24,Cc1nc(C)n(C2CCCN(C(=O)c3ccn(C(C)C)n3)C2)n1 (centres undefined),-2.53
25,Cc1cccc(Nc2cc(C)nc(C3CCN(C(C)C)C3)n2)n1 (centres undefined),60.9
26,COc1ccc(CNC2CCC3(CCC(=O)N3)CC2)cc1 (centres undefined),19.8

row,SMILES,INHIBITION [%]
1,Cc1cnn(CC2CCCN2Cc2noc(C(C)(C)C)n2)c1 (centres undefined),-9.37
2,CN(C)Cc1ccc(C2CCCCN2C(=O)c2cc(=O)[nH]c(=O)[nH]2)cc1 (centres undefined),16.7
3,CCN1CCC2(CCC1=O)CN(C1CCOCC1)CCN2C (centres undefined),-10.9
4,OC1(Cn2ccc3ncccc32)CCN(Cc2cccs2)CC1,64.1
5,O=C(c1ccc2c(c1)CCC2)N1CCn2ncnc2C1,40.4
6,O=C(O)c1cc2c(nc1O)CC(c1cccc(Cl)c1)CC2=O (centres undefined),-23.7
7,Cc1cnc(NCC(C)(C)N2CCCCC2)nc1,23.3
8,CC(C)c1cc(C2CCCN2C(=O)CN2C(=O)CCNC2=O)no1 (centres undefined),5.91
9,N#Cc1cccnc1N1CCCC(CO)(CCOc2ccccc2)C1 (centres undefined),23.8
10,CNC(=O)[C@H]1C[C@@H]2CN(C(=O)c3ccsc3)C[C@@H]2N1S(C)(=O)=O,32.2
11,Cc1cc(CNc2cc(Cl)ccc2OCCS(C)(=O)=O)no1,48.1
12,COc1ccc(C2CC(=O)NCc3nc(N(C)C)sc32)c(O)c1 (centres undefined),36.6
13,Cn1ccnc1C(O)c1ccccc1N1CCN(Cc2ccsc2)CC1 (centres undefined),53.75
14,Cc1cnn(C2CN(CC(O)COc3ccc(C#N)cc3)C2)c1 (centres undefined),72.7
15,Cc1nc(COCc2cnc3n2CCN(C)C3C)cs1 (centres undefined),52.3
16,CC(C)NC(=O)C1CN(C(=O)Nc2cccc(F)c2)CC12CCOCC2 (centres undefined),17.1
17,COCCOc1ccc(NC(=O)N(C)Cc2ccsc2)cn1,31.8
18,O[C@@H]1CN(CC2CC2)CC[C@H]1N1CCN(c2ccccc2F)CC1,53.6
19,Cn1cc(C2=CCN(CCCOc3ccc(C(N)=O)cc3)CC2)cn1,53.9
20,CC(=O)N(Cc1ncc(C)o1)C1CCN(Cc2cc(C)on2)C1 (centres undefined),-16
21,CN1CC2(CCCN(Cc3nnc(-c4cccc(F)c4)o3)C2)OC1=O (centres undefined),19.4
22,COCCN1CCC(N(Cc2noc(C3CC3)n2)C(C)=O)C1 (centres undefined),23.4
23,O=C(COC1CCCCC1)NS(=O)(=O)c1ccc2c(c1)OCCCO2,10
24,COCC(=O)N1CCCC(c2csc(NC(C)=O)n2)C1 (centres undefined),-55
25,Cc1ccc(Oc2ncccc2CNS(=O)(=O)N2CCOCC2)cn1,70.1
26,CCn1c(CC2CCN(S(=O)(=O)c3cccc(C)c3)CC2)nn(C)c1=O,37.4
